Results published in PubChem BioAssay (NCATS).
Records with an inconclusive call do not appear. Activity calls are given as the source filed them. The call rests on the fitted dose curve; in most records, active means well fitted curve in the direction sought with a large enough effect; inconclusive means small, poorly fitted or top-dose-only effect, or another doubt; inactive means no such curve, though single readings can be large; an effect the other way counts as inactive or inconclusive.

Columns and labels:
[1] = qHTS of pediatric cancer cell lines to identify multiple opportunities for drug repurposing: Primary screen for SJ-GBM2 cells (AID 1347091)
Procedure, shortened: (§1)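 Cell viability, CellTiter-Glo luminescence; 500-1,000 cells/well, 8- or 11-point titration, 48 h compound exposure at 37 degrees C, 5% CO2. Controls: DMSO neutral, bortezomib 2.3 µM final as positive.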

[2] = qHTS of pediatric cancer cell lines to identify multiple opportunities for drug repurposing: Primary screen for A673 cells (AID 1347092); further: nearly all actives have a fitted effect of over 45% in size
Procedure, shortened: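 Titration-based qHTS on A673 cells: MIPE compounds spanned 11 points (0.78 nM to 46 µM final), NPC compounds 8 points (0.59 nM to 46 µM final). Viability after 48 h was measured by ATP luminescence.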

[3] = qHTS of pediatric cancer cell lines to identify multiple opportunities for drug repurposing: Primary screen for SK-N-MC cells (AID 1347093)
Procedure, shortened: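 Metabolically active cells were quantified by ATP-dependent luminescence (CellTiter-Glo, 15 min at room temperature) following 48 h treatment. Cells had been plated at 500-1,000 per well and settled for 5 h beforehand.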

[4] = qHTS of pediatric cancer cell lines to identify multiple opportunities for drug repurposing: Primary screen for BT-37 cells (AID 1347094)
Procedure, shortened: (§2)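 Cells plated at 500-1,000/well in growth medium, compounds added after 5 h. MIPE tested at 11 points (from 0.78 nM), NPC at 8 points (from 0.59 nM). CellTiter-Glo luminescence after 48 h; concentration-response curves from primary screen.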

[5] = qHTS of pediatric cancer cell lines to identify multiple opportunities for drug repurposing: Primary screen for NB-EBc1 cells (AID 1347095)
Procedure, shortened: as §2

[6] = qHTS of pediatric cancer cell lines to identify multiple opportunities for drug repurposing: Primary screen for U-2 OS cells (AID 1347096); further: nearly all actives have a fitted effect of over 50% in size
Procedure, shortened: (§3)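 Cells (500-1,000/well) rested 5 h, then received compounds for 48 h; metabolically active cells were measured by CellTiter-Glo luminescence. Final concentrations spanned up to 46 µM (MIPE, 11-point) or 0.59 nM-46 µM (NPC, 8-point) in primary screens, 11-point in follow-ups.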

[7] = qHTS of pediatric cancer cell lines to identify multiple opportunities for drug repurposing: Primary screen for Saos-2 cells (AID 1347097); further: nearly all actives have a fitted effect of over 40% in size
Procedure, shortened: as §2

[8] = qHTS of pediatric cancer cell lines to identify multiple opportunities for drug repurposing: Primary screen for SK-N-SH cells (AID 1347098); further: nearly all actives have a fitted effect of over 65% in size
Procedure, shortened: as §3

[9] = qHTS of pediatric cancer cell lines to identify multiple opportunities for drug repurposing: Primary screen for NB1643 cells (AID 1347099); further: nearly all actives have a fitted effect of over 50% in size
Procedure, shortened: as §2

[10] = qHTS of pediatric cancer cell lines to identify multiple opportunities for drug repurposing: Primary screen for DAOY cells (AID 1347090); further: nearly all actives have a fitted effect of over 55% in size
Procedure, shortened: as §1

Measured: Potency
Potency means the concentration at half of the fitted maximal effect.

CCC(=O)N1CCN(c2ccc(-n3c(=O)ccc4cnc5ccc(-c6cnc7ccccc7c6)cc5c43)cc2C(F)(F)F)CC1
active: [1] 0.0187 µM | [2] 0.0118 µM | [3] 0.0053 µM | [4] 0.0217 µM | [5] 0.0662 µM

CC[C@@H]([C@H](C)O)n1ncn(-c2ccc(N3CCN(c4ccc(OCC5CO[C@@](Cn6cncn6)(c6ccc(F)cc6F)C5)cc4)CC3)cc2)c1=O (some centres not stated)
active: [1] 18.7 µM | [2] 18.7 µM | [3] 16.6 µM | [5] 20.9 µM | [7] 26.4 µM | [9] 23.5 µM
inactive: [6] | [8]

O=C(Nc1cccc2c(=O)cc(-c3nn[nH]n3)oc12)c1ccc(OCCCCc2ccccc2)cc1
inactive: [10] | [6] | [9]

C[C@H](CCC(=O)O)[C@H]1CC[C@H]2[C@H]3[C@@H](CC[C@]12C)[C@@]1(C)CC[C@@H](O)C[C@H]1C[C@@H]3O
inactive: [10] | [6] | [7] | [8] | [9]
active: [4] 27.3 µM | [5] 14.8 µM

CCC[C@H](Nc1nc(-c2ccc(NC(=O)NCC)c(OC)c2)ncc1C)c1cccnc1
active: [1] 0.0105 µM | [2] 0.0187 µM | [3] 0.0118 µM | [4] 0.0137 µM | [5] 0.0066 µM

CC1=C(C(=O)Nc2cc3cn[nH]c3cc2F)C(c2ccc(C(F)(F)F)cc2)CC(=O)N1 (configuration not stated)
inactive: [10] | [6]

Cc1c(-c2cccc3c(CCCOc4cccc5ccccc45)c(C(=O)O)n(Cc4cccnc4)c23)c(COc2ccc(N3CCN([S+](=O)([O-])N(C)C)CC3)cc2)nn1C
inactive: [8]
active: [10] 23.5 µM | [3] 10.5 µM | [9] 23.5 µM

COc1ccc(-c2nc3ccc(C4=NNC(=O)CC4C)cc3[nH]2)cc1 (configuration not stated)
active: [10] 21.1 µM | [3] 21.1 µM | [5] 11.9 µM | [8] 15.4 µM

C[C@@]1(c2cc(-c3cncnc3)c(F)cc2F)CCSC(N)=N1
inactive: [6]
active: [1] 4.69 µM | [2] 0.0469 µM | [3] 2.96 µM | [4] 3.06 µM | [5] 8.33 µM | [7] 2.96 µM | [8] 12.1 µM

Nc1ncnc2c1c(-c1cccc(OCc3ccccc3)c1)cn2C1CC(CN2CCC2)C1 (configuration not stated)
inactive: [10] | [4]
active: [5] 10.5 µM | [7] 3.32 µM

COc1nccc(-c2c(-c3ccc(F)cc3)ncn2C2CCNCC2)n1
inactive: [10] | [3] | [5] | [6] | [8]

CCNC(=O)CCCC=CC[C@@H]1[C@H](C=CC(O)CCc2ccccc2)[C@@H](O)C[C@@H]1O (some centres not stated)
inactive: [1] | [2] | [3] | [5] | [6] | [7]

COc1ccc(CCN(C)CCCOc2ccc(S(=O)(=O)c3[nH]c4ccccc4c3C(C)C)cc2)cc1OC
inactive: [10] | [6]
active: [4] 19.3 µM | [5] 20.9 µM

OC(c1cc(C(F)(F)F)nc2c(C(F)(F)F)cccc12)C1CCCCN1 (configuration not stated)
inactive: [10] | [5] | [9]
active: [2] 18.7 µM | [8] 34.1 µM

O=c1[nH]nc(OCCCc2ccc(Cl)cc2)c(NCc2cccnc2)c1Br
inactive: [8]
active: [1] 23.5 µM | [2] 9.35 µM | [3] 10.5 µM | [4] 21.7 µM | [6] 23.5 µM | [7] 26.4 µM | [9] 23.5 µM

Cc1cccc(-c2[nH]c(C(C)(C)C)nc2-c2ccc3c(c2)OCO3)n1
active: [1] 4.69 µM | [2] 4.69 µM | [3] 2.96 µM | [4] 6.11 µM | [7] 0.418 µM | [8] 30.4 µM | [9] 11.8 µM

CNC(=O)c1c(-c2ccc(F)cc2)oc2cc(N(CCO)S(C)(=O)=O)c(C3CC3)cc12
active: [10] 23.5 µM | [2] 23.5 µM | [7] 16.6 µM | [8] 30.4 µM

CC(C)Oc1cc(Nc2nc(N[C@@H](C)c3ccc(F)cn3)ncc2Cl)[nH]n1
active: [1] 16.6 µM | [2] 9.35 µM | [3] 4.69 µM | [4] 27.3 µM | [5] 3.32 µM | [6] 23.5 µM | [7] 5.26 µM | [8] 13.6 µM | [9] 1.48 µM

Cc1ccc2c(c1)C(=O)[C@]1(O)CCN(c3ccccc3)C1=N2
active: [3] 20.9 µM | [5] 7.43 µM
inactive: [10] | [4] | [6] | [7]

CCN(CC)CCCCNc1nc2cc(Cl)c(Cl)cc2nc1-c1ccc(-c2cccs2)s1
active: [1] 10.5 µM | [2] 11.8 µM | [3] 13.2 µM | [4] 27.3 µM | [5] 20.9 µM | [7] 18.7 µM

CN1CCc2c(n(Cc3ccc(C(=O)NO)cc3)c3ccccc23)C1
active: [1] 16.6 µM | [2] 14.8 µM | [3] 9.35 µM | [5] 16.6 µM
inactive: [6] | [7]

CN(C)CCOc1ccc(C(=C(CCCl)c2ccccc2)c2ccccc2)cc1
inactive: [10] | [3] | [6] | [8] | [9]

CCOC(=O)[C@H](CCc1ccccc1)N[C@@H](C)C(=O)N1CCCC1C(=O)O (some centres not stated)
inactive: [1] | [4] | [6] | [7]
active: [2] 18.7 µM | [3] 8.33 µM
